This is an account of results in PubChem BioAssay AID1850 (Southern Research Specialized Biocontainment Screening …, 2009).

The campaign covered roughly 310,000 compounds. About 1,000 (0.32%) were called active. How the calls were made is not given here. A selection follows. Potency and affinity values are given separately.

The experiment can be described thus: Inhibition of PhoP regulon, Salmonella typhi GFP reporter cells, confirmation, 4 h (AID 1850).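 Further: 0% = induced wells with vehicle and 100% = uninduced wells.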 As to conditions: Salmonella Typhi PhoP-promoter GFP reporter, fluorescence, at 50 µM, active compounds read high.
On to `COc1ccccc1C(=O)NC(=O)Nc1nc(-c2ccccc2)cc(C(F)(F)F)n1`, for which the inhibition is 2.17% (inactive).
Take `COc1cc(/C=C/C(=O)O)ccc1O`: the inhibition was 10.8% (inactive).
For `C/C=C/c1ccc(O)c(OC)c1`, the inhibition was 1.57% (inactive).
For `C/C(=N\Nc1nc(C)cc(-c2ccccc2)n1)c1ccc(O)cc1`, the inhibition is -2.43% (inactive).
Turning to `Cc1cccc(C)c1NC(=O)CN(C)C(=O)c1ccc2nc[nH]c2c1`, the inhibition is 1.29% (inactive).
`Cc1ccc(C(=O)NCC(C)NC(=O)c2ccc(C)c([N+](=O)[O-])c2)cc1[N+](=O)[O-]` (stereo unspecified): the inhibition is -3.75% (inactive).
As to `O=C1c2ccccc2NC(c2ccc(-c3cccc([N+](=O)[O-])c3)o2)N1O` (stereo unspecified), the inhibition was -4.04% (inactive).
For the compound `CCOC(=O)c1ccc(-c2ccc(C3Nc4ccccc4C(=O)N3O)o2)cc1` (stereo unspecified), the inhibition was -7.99% (inactive).
Turning to `CCN1CCN(c2ccc(S(=O)(=O)N3CCCCC3)cc2NC(=O)c2ccccc2)CC1`, the inhibition was -7.27% (inactive).
With `CSC(=NS(=O)(=O)c1ccc(C)cc1)SC`, the inhibition is 2.62% (inactive).
Under `CCC(C)(C)NC(=O)CN(CC1CCCO1)C(=O)CCC(=O)Nc1nccs1` (stereo unspecified) stands 1.73% (inactive).
`CCOC(=O)C1CCN(c2cc3c(cc2NC(=O)c2ccccc2F)n(C)c(=O)n3C)CC1`: the inhibition was -6.44% (inactive).
As for `CCOC(=O)c1cn(CC2CC2)c2cc(F)c(F)cc2c1=O`, the inhibition was -1.36% (inactive).
For the compound `CCN(CC)CCCNC(=O)c1c(O)c2cc(F)cc3c2n(c1=O)C(C)CC3` (stereo unspecified), the inhibition was -12.5% (inactive).
Take `O=C(O)c1cn(-c2ccc(F)c(F)c2)c2c(F)c(F)c(F)c(F)c2c1=O`: the inhibition is -8.9% (inactive).
As to `CC1CCc2cc(F)cc3c(O)c(C(=O)NCCN(C)C)c(=O)n1c23` (stereo unspecified), the inhibition was -11.2% (inactive).
In the case of `C[n+]1ccccc1/C=C/c1ccc(F)c(F)c1` it was -2.41% (inactive); in that of `N#Cc1ccccc1OCC(O)CS(=O)(=O)c1ccccc1` (stereo unspecified), 8.05% (inactive).
In the case of `Cc1ccc(NNC(=O)c2cc(C(C)(C)C)nn2Cc2ccccc2)cc1` it was 1.12% (inactive); in that of `Cc1cc(C)cc(NS(=O)(=O)c2csc(C(N)=O)c2)c1`, -4.13% (inactive).
Under `N#Cc1c(C(F)(F)F)cc(Cc2ccccc2)nc1SCC(=O)NCC(=O)O` stands -9.26% (inactive); under `Cc1ccc2oc(=O)c3cc(C(=O)NCCCN4CCc5ccccc5C4)sc3c2c1`, -1.04% (inactive).
Consider `Cc1c(OCC(=O)N[C@@H](Cc2c[nH]c3ccccc23)C(=O)O)ccc2c1oc(=O)c1ccccc12`, for which the inhibition was 4.69% (inactive).
With `CCOC(=O)C1CCCN(C(=O)c2ccc3nc(-c4ccccc4)c(-c4ccccc4)nc3c2)C1` (stereo unspecified), the inhibition is 5.36% (inactive).
On to `CCCc1nc2sc(C(=O)OCC)c(N)c2c2c1COC(C)(C)C2`, for which the inhibition was 0.3% (inactive).
In the case of `O=C(CSc1nccc(=O)[nH]1)Nc1ccc(Br)c(Cl)c1` it was 4.82% (inactive); in that of `CCN(CC)C(=O)CSc1nc(COc2ccccc2)nc2ccccc12`, -0.33% (inactive).
On to `CC[C@@H](C)[C@H](CN[C@H](CNC)[C@@H](C)O)NCCc1ccc(OC)cc1`, for which the inhibition was 4.36% (inactive).
Take `CC[C@H](C)[C@@H](CNC)NC[C@@H](Cc1ccc(O)cc1)NCC(C)(C)C`: the inhibition was 4.52% (inactive).
As for `O=C(O)CCCC(=O)NCCCCc1ccccc1`, the inhibition is -10.7% (inactive).
As to `CCCCCCSc1cc(-c2nc3cc(C)ccn3c2NCCCC)ccc1OC`, the inhibition is 0.7% (inactive).
Under `CCCCCSc1cc(O)c(C(CNC)C(C)C)cc1OC` (stereo unspecified) stands -3.45% (inactive); under `CNCCc1ccc(OC)c(OC)c1`, 10.9% (inactive).
In the case of `COc1cc2ccc3c(CCN(C)C)cc(OC)c(OC)c3c2cc1OC` it was 13.6% (inactive).
In the case of `CCCCCSc1cc(OC)c(CCN(C)C)cc1OC` it was 11.2% (inactive); in that of `CCCCCSc1cc(OC)c(CCN)cc1OC`, 15.9% (inactive); in that of `Cc1ccccc1S(=O)Cc1ccc(C(=O)NC2CCN(Cc3ccccc3)CC2)o1` (stereo unspecified), -1.02% (inactive).
Take `COCC1CCN(C(=O)C2CCC(=O)N(CCc3cccc(F)c3)C2)CC1` (stereo unspecified): the inhibition was -0.82% (inactive).
In the case of `COc1cc(/C=N/N2CCN(c3ccc(Cl)cc3)CC2)cc(OC)c1OC(C)=O` it was -1.44% (inactive); in that of `CC(=O)N1CCN(c2ccc(NC(=O)c3cccc(Cl)c3)cc2)CC1`, 13.2% (inactive); in that of `O=C(CCS(=O)(=O)c1ccc(Cl)cc1)Nc1nc(-c2ccncc2)cs1`, -19.9% (inactive).
Turning to `Cc1ccc(C(=O)Nc2ccccc2Sc2ccccc2)cc1`, the inhibition is 8.29% (inactive).
Take `Cc1ccc(C(=O)CC(=O)c2ccccc2)cc1`: the inhibition was 2.22% (inactive).
In the case of `Cc1cc(Nc2cccc(C(F)(F)F)c2)n2nc(C)nc2n1` it was 2.14% (inactive); in that of `Brc1ccc2c(c1)C(C1=NCCN1)c1ccccc1CS2` (stereo unspecified), -3.48% (inactive).
Under `Clc1ccc2c(c1)C(OC1CN3CCC1CC3)c1ccccc1CS2` (stereo unspecified) stands -1.82% (inactive); under `COc1ccc(C(=O)NCCCOC(=O)c2ccc(OC)cc2)cc1`, -6.57% (inactive).
In the case of `CCOC(=O)c1sc(=NC(=O)c2ccc(F)cc2)n(C)c1C` it was 0.21% (inactive); in that of `Cc1cc(N2CCC(C)CC2)nc(-c2ccccc2O)n1`, -7.47% (inactive); in that of `Cc1cc(N2CCN(C3CCCCC3)CC2)nc2cccc(O)c12`, 40.7% (inactive).
For the compound `CN(C)c1ccc(/C=N/NC(=O)c2cccc(C(=O)N/N=C/c3ccc(N(C)C)cc3)n2)cc1`, the inhibition was -1.09% (inactive).
In the case of `COc1ccc(-c2ccc(=O)n(CC(=O)Nc3cccc(O)c3)n2)cc1OC` it was -4.09% (inactive).
Turning to `O=c1cc(CN2CCN(C/C=C/c3ccccc3)CC2)c2cc(O)c(-c3ccccc3)cc2o1`, the inhibition was 1.7% (inactive).
As to `O=c1cc(CN2CCN(C/C=C/c3ccccc3)CC2)c2cc(O)ccc2o1`, the inhibition was 0.2% (inactive).
In the case of `COc1cc(C(=O)NCC(=O)OCC(=O)Nc2nnc(-c3ccccc3)o2)cc(OC)c1OC` it was 1.32% (inactive); in that of `COc1cccc(NS(=O)(=O)c2nc3nc(C)cc(C)n3n2)c1`, 5.81% (inactive); in that of `Cc1cc(C)n2nc(S(=O)(=O)NC(C)(C)C)nc2n1`, -11.7% (inactive).
Consider `CCOc1cc2[nH]c(=O)n(CCCC(=O)NCc3ccco3)c(=O)c2cc1OCC`, for which the inhibition was -5.99% (inactive).
Under `O=C(CNS(=O)(=O)/C=C/c1ccccc1)OC1CCOC1=O` (stereo unspecified) stands -7.99% (inactive).
In the case of `COc1ccc(C(C[N+](=O)[O-])n2nc(C)cc2C)cc1` (stereo unspecified) it was 3.95% (inactive).
For `Cc1cc(C)n(C(C[N+](=O)[O-])c2ccc(Cl)cc2)n1` (stereo unspecified), the inhibition was 17.4% (inactive).
In the case of `O=C(NCCCc1ccncc1)C1CCC(=O)N(Cc2ccc(Cl)cc2)C1` (stereo unspecified) it was 2.99% (inactive).
Under `CC(C)(C)NC(=S)NNC(=O)[C@H]1C[C@@H]1c1ccccc1` stands -2.2% (inactive); under `CCCCOC(=O)Cn1c(=N)n(CCC)c2ccccc21`, -6.14% (inactive); under `Cc1cccc(OCCCCn2c(CO)nc3ccccc32)c1`, 1.97% (inactive).
In the case of `CCCCCCCCCCOC(=O)Cn1c(COc2ccccc2)[n+](C)c2ccccc21`, the inhibition is 0.36% (inactive).
In the case of `CCCCOC(=O)Cn1c2ccc(OC)cc2c2nc3ccccc3nc21` it was -14.3% (inactive); in that of `CN(C)C(=O)Oc1cccc(OCc2n(C)c3ccccc3[n+]2C)c1`, -12.8% (inactive); in that of `CCCCCOC(=O)Cn1c(=O)oc2ccc(C)cc21`, -6.52% (inactive).
`CCCCOC(=O)Cn1c(=O)n(CC(=O)OCCCC)c2ccccc21`: the inhibition is 2.5% (inactive).
Under `CCCCCOC(=O)Cn1c(=O)oc2ccccc21` stands 4.41% (inactive).
Consider `C=C(C)Cn1c(SCC(=O)N/N=C/c2ccccc2)nc2ccccc2c1=O`, for which the inhibition is 2.73% (inactive).
In the case of `CCOC(=O)C1CCCN(C(=O)CSc2ccccc2)C1` (stereo unspecified) it was 0.88% (inactive).
Under `CC(C)(C)c1cc(NS(=O)(=O)c2cccs2)no1` stands 2.79% (inactive); under `CC(C)NC(=O)C1CCCN(S(=O)(=O)c2cccc3nonc23)C1` (stereo unspecified), 5.72% (inactive).
Under `CSc1cnc2c(N)nc(N(C)C)nc2n1` stands -2.44% (inactive); under `CCOc1cc(NC(=O)C2CC2)c(OCC)cc1NC(=O)CCn1nnc2ccccc21`, 0.44% (inactive); under `CCn1cc(CN2CCC(n3nccc3NC(=O)C3CCCC3)CC2)c(C)n1`, -10.6% (inactive).
Take `Brc1ccc(-c2nnc(-c3ccco3)o2)cc1`: the inhibition is 7.53% (inactive).
Turning to `CN(C)C(=O)Oc1ccc(OCc2n(C)c3ccccc3[n+]2C)cc1`, the inhibition was -10.3% (inactive).
Under `CCCCc1n(CC(=O)c2ccc(Cl)cc2)c2ccccc2[n+]1C` stands 0.37% (inactive); under `Cc1nonc1OCCNCc1c(C(=O)N2CCCCCCC2)nc2ccc(Cl)cn12`, 0.8% (inactive).
In the case of `Cc1ccc(CN2CC(C(=O)Nc3cc(S(C)(=O)=O)ccc3Cl)CC2=O)cc1` (stereo unspecified) it was -8.57% (inactive); in that of `CC1(C)Cc2cccc(OCC(=O)N3CCN(c4cccc(C(F)(F)F)c4)CC3)c2O1`, 7.47% (inactive).
Consider `Cc1cc(C)c(OCCCNCc2ccccc2)c(Br)c1`, for which the inhibition was 13.8% (inactive).
Take `Cc1cc(C)c(OCCNCc2ccccc2)c(C)c1`: the inhibition was -8.25% (inactive).
Under `Cc1cc(Cl)cc(C)c1OCCNCc1ccccc1` stands -3.01% (inactive); under `COCCCNCCCCOc1c(Cl)cc(C)cc1Br`, 1.04% (inactive); under `CCn1c(N2CCN(CC(=O)Nc3cccc(C)c3C)CC2)nc2ccccc21`, -2.87% (inactive).
In the case of `Cc1cccc(NC(=O)CCNC(=O)c2ccco2)c1` it was -1.77% (inactive); in that of `CN(C)c1cnn(-c2ccccc2)c(=O)c1Cl`, -7.8% (inactive); in that of `CC(C)(O)CC[C@H](OC(=O)c1ccccc1)[C@](C)(O)[C@H]1CC[C@@]2(O)C3=CC(=O)[C@@H]4C[C@@H](O)[C@H](O)C[C@]4(C)C3CC[C@]12C` (stereo partly specified), 4.63% (inactive).
For `COc1ccc(C(C)NC(=O)Cc2ccc(Br)cc2)cc1` (stereo unspecified), the inhibition is 3.69% (inactive).
Under `CCOc1ccccc1NC(=O)c1cccc(NC(=O)C(C)C)c1` stands -6.67% (inactive).
Regarding `O=C(O)CCN1C(=O)CC(N2C(=O)/C(=C/c3ccc(Cl)cc3)SC2=S)C1=O` (stereo unspecified), the inhibition is -12.1% (inactive).
Under `O=C1CC(N2C(=O)/C(=C/C=C/c3ccccc3)SC2=S)C(=O)N1c1ccccc1` (stereo unspecified) stands -6.61% (inactive).

Usually inhibition stands for the drop in the measured response relative to a control, in per cent.
